Reference: PubChem BioAssay (EPA / NIEHS)
Results filed as inconclusive are left out. Activity calls are given as the source filed them. Rule for the calls, unless noted: active = hit-call score of the fitted dose curve at least 0.9, where 1 is the maximum; inconclusive = response in the unintended direction; inactive = score below 0.9.

Assays:
[1] = NVS_IC_rCaBTZCHL: NovaScreen (NVS) Ion Channel Assay for Calcium Channel, Type L, Benzothiazepine Site (CaBTZCHL) (AID 2283337)
Outline: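 Radioligand displacement at the benzothiazepine site using rat cortical membranes; bound label measured by filtration and scintillation counting 1.5 h after dosing. Single-point 25 uM in duplicate, then concentration series; DMSO baseline.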

[2] = target: human CYP2C8, CYP2C8 (gene 1558) (UniProt P10632); experiment: NVS_ADME_hCYP2C8: NovaScreen (NVS) CYP450-related Enzyme Activity (ADME) Assay for human CYP2C8 (AID 2283104; active = hit-call score of the fitted dose curve at least 0.9, where 1 is the maximum; inactive = score below 0.9)
Protocol: NVS_ADME_hCYP2C8 is a biochemical, single-readout assay that uses extracted gene-proteins in a cell-free assay. Measurements were taken 0.5 hour after chemical dosing in a 96-well plate.NVS_ADME_hCYP2C8 is one of one assay component(s) measured or calculated from the NVS_ADME_hCYP2C8 assay. It is designed to make measurements of enzyme activity, a form of enzyme reporter, as detected with fluorescence intensity signals by Fluorescence technology.Data from the assay component NVS_ADME_hCYP2C8 was analyzed into 1 assay endpoint. This assay endpoint, NVS_ADME_hCYP2C8, was analyzed in the positive analysis fitting direction relative to Acetonitrile as the negative control and baseline of activity. Using a type of enzyme reporter, loss-of-signal activity can be used to understand changes in the enzymatic activity as they relate to the gene CYP2C8. Furthermore, this assay endpoint can be referred to as a primary readout, because this assay has produced multiple assay endpoints where this one serves a enzymatic activity function. To generalize the intended target to other relatable targets, this assay endpoint is annotated to the cyp intended target family, where the subfamily is xenobiotic metabolism.
Binding assays used specific radioligands (tritiated, iodinated) with non-radioactive competitive displacement ligands in agonist or antagonist protocols (as indicated) and various reference compounds and inhibitors to titrate specific binding to receptors and transporters. Most enzyme assays (CYPs, kinases, phosphatases, proteases, HDACs) used recombinant protein and specific substrates (fluorescence mostly, some colorimetric and radioactive) and inhibitors, followed by a biochemical separation of substrate and product. All assays for the biochemical HTS were initially run in duplicate at a single concentration (10 uM for CYP450 assays and 25 uM for all others). […]

PPP2CA (gene 5515) = PPP2CA (gene 5515) (UniProt P67775); experiment: NVS_ENZ_hPPP2CA: NovaScreen (NVS) Enzymatic Assay for human Protein Phosphatase 2 Aatalytic subunit Alpha (PPP2CA) (AID 2283199)
Outline: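 Recombinant human PPP2CA with fluorescent substrate; product separated from substrate by electrophoretic mobility shift, read 1.33 h after dosing. Duplicate single-point at 25 uM, then singleton concentration-response up to 50 uM; loss of signal versus DMSO.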

[3] = CCTE_Harrill_HTTr_Apoptosis_PRF_DMEM_12hr: (Pilot) CCTE's 12-hour Apoptosis Assessment for the High-Throughput Transcriptomics (HTTr) Platform, in MCF-7 cells cultured in phenol red-free DMEM + 10% charcoal-stripped fetal bovine serum, Harrill Lab (AID 2283985; active = hit-call score of the fitted dose curve at least 0.9, where 1 is the maximum; inactive = score below 0.9)
Outline: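 MCF-7 cells in phenol red-free DMEM with 10% charcoal-stripped FBS, eight-point dilution series, 12 h exposure. Caspase-3/7 activation imaged by high content imaging with CellEvent Green reagent; bidirectional fit vs DMSO.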

[4] = target: human Androgen Receptor (AR), AR (gene 367) (UniProt P10275); experiment: ATG_hAR_XSP1: Attagene TRANS-FACTORIAL Multi-Species (XSP1) HepG2 Assay for human Androgen Receptor (AR) (AID 2283785)
Protocol: ATG_XSP1_multi-species_TRANS is a cell-based, multiplexed assay created by modifying the existing Attagene TRANS-FACTORIAL system to include a panel of nuclear receptors from some or all the following species: human (Homo sapiens), mouse (Mus musculus), frog (Xenopus laevis), zebrafish (Danio rerio), chicken (Gallus gallus), and turtle (Chrysemys picta). The ECOTOX-FACTORIAL format uses HepG2, a human liver cell line, with measurements taken at 24 hours after chemical dosing in a 24-well plate. Xsp1 included 3 nM 6-alpha-fluorotestosterone to partially stimulate the androgen receptor.ATG_hAR_XSP1 is one of 29 assay components measured or calculated from the ATG_XSP1_multi-species_TRANS assay. It is designed to make measurements of mRNA induction, a form of inducible reporter, as detected with fluorescence intensity signals by Reverse transcription polymerase chain reaction (RT-PCR) and Capillary electrophoresis technology.The assay endpoint ATG_hAR_XSP1 was analyzed in the positive analysis fitting direction relative to DMSO as the negative control and baseline of activity. […] Furthermore, this assay endpoint can be referred to as a primary readout, because this assay has produced multiple assay endpoints where this one serves a reporter gene function. […]

[5] = target: human Ephrin type-B Receptor 2 (EphB2), EPHB2 (gene 2048) (UniProt P29323); experiment: NVS_ENZ_hEphB2: NovaScreen (NVS) Enzymatic Assay for human Ephrin type-B Receptor 2 (EphB2) (AID 2283156)
Outline: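 Recombinant kinase with fluorescent substrate, product separated by electrophoretic mobility shift, read 1 h after dosing. Duplicate 25 uM screen, then singleton concentration-response to 50 uM max; loss of signal versus DMSO.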

[6] = target: human Neonicotinoid receptor (NNR), CHRNA2 (gene 1135) (UniProt Q15822); experiment: NVS_LGIC_hNNR_NBungSens: NovaScreen (NVS) Ligand-Gated Ion Channel Assay for human Neonicotinoid receptor (NNR) (AID 2283313)
Outline: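 Radioligand displacement on human neuroblastoma membranes, 2 h, filter-based scintillation counting. Primary screen in duplicate at 25 uM; chemicals passing threshold (e.g. 30% inhibition) run singleton concentration-response to 50 uM; loss of binding fitted versus DMSO.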

Sequence of PPP2CA (gene 5515) (P67775 whole entry, looked up): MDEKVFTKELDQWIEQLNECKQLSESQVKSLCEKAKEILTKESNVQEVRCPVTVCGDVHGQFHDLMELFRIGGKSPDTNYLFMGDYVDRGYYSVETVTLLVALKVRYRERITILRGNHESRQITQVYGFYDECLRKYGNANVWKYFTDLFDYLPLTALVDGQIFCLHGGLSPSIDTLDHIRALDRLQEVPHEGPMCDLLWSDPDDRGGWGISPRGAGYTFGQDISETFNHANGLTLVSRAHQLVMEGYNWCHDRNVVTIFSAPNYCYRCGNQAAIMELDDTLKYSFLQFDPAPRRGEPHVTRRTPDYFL
Sequence of human Androgen Receptor (AR), AR (gene 367) (P10275 whole entry, looked up): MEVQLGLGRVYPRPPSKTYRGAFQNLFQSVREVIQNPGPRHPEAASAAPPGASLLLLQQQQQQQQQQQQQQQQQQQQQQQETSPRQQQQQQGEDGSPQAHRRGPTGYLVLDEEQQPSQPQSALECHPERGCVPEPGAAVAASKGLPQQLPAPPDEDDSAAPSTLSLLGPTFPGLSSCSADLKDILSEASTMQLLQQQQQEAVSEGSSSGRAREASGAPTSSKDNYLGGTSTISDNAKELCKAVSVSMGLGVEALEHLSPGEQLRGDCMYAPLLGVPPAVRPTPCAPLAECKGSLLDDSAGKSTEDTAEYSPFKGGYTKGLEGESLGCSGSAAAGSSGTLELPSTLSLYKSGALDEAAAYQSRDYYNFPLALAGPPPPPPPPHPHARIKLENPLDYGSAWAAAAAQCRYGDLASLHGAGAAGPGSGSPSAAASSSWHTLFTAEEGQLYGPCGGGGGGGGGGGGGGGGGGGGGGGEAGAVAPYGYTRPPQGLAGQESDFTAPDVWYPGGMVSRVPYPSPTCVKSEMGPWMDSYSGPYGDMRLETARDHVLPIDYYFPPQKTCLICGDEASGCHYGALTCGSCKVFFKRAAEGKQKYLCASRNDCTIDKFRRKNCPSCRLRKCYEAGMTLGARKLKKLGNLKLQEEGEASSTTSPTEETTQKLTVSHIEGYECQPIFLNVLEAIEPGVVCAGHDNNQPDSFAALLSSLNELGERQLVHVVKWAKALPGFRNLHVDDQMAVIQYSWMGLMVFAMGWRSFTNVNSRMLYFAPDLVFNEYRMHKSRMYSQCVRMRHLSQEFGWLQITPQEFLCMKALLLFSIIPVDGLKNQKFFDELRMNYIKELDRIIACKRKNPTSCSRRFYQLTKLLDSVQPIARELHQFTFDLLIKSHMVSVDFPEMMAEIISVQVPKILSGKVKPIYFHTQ
Sequence of human CYP2C8, CYP2C8 (gene 1558) (P10632 whole entry, looked up): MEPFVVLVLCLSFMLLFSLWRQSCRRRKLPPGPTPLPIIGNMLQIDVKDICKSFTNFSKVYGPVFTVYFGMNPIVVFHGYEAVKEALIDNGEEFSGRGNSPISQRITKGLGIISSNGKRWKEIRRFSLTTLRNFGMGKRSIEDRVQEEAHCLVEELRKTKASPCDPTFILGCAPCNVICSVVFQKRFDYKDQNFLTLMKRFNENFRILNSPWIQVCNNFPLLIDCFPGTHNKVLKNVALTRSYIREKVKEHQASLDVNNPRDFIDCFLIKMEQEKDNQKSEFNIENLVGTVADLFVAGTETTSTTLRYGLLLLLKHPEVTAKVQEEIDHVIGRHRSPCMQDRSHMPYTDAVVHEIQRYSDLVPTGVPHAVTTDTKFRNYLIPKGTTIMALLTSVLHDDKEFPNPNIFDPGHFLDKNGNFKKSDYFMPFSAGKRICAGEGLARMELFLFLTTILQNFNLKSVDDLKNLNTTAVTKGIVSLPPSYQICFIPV
Sequence of human Ephrin type-B Receptor 2 (EphB2), EPHB2 (gene 2048) (P29323 whole entry, looked up): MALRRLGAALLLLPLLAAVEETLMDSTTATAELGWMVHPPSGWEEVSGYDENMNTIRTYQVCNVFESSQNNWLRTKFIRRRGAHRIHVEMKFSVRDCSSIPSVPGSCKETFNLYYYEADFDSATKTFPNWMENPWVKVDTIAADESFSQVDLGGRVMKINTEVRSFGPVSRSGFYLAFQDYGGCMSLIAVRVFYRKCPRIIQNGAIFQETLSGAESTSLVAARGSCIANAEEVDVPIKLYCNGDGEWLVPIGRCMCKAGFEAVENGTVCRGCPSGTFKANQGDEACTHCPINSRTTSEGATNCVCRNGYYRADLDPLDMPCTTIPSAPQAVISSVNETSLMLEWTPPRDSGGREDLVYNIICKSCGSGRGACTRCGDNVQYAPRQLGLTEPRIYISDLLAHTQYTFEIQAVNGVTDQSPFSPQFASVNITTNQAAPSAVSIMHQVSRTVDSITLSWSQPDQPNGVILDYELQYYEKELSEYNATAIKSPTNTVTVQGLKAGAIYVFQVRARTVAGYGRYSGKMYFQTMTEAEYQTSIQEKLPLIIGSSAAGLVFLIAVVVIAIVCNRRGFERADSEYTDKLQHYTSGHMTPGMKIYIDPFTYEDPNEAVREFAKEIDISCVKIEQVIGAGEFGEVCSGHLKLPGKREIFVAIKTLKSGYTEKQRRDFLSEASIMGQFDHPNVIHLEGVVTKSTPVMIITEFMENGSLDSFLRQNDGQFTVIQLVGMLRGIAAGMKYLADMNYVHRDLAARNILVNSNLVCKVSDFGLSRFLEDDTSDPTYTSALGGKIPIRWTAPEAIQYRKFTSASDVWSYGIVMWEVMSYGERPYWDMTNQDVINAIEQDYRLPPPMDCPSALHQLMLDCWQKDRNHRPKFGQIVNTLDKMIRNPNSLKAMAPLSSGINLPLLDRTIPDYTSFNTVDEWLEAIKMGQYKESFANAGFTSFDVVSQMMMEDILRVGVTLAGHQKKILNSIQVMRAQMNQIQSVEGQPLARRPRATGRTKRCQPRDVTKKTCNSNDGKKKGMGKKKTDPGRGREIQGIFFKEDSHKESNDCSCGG
Sequence of human Neonicotinoid receptor (NNR), CHRNA2 (gene 1135) (Q15822 whole entry, looked up): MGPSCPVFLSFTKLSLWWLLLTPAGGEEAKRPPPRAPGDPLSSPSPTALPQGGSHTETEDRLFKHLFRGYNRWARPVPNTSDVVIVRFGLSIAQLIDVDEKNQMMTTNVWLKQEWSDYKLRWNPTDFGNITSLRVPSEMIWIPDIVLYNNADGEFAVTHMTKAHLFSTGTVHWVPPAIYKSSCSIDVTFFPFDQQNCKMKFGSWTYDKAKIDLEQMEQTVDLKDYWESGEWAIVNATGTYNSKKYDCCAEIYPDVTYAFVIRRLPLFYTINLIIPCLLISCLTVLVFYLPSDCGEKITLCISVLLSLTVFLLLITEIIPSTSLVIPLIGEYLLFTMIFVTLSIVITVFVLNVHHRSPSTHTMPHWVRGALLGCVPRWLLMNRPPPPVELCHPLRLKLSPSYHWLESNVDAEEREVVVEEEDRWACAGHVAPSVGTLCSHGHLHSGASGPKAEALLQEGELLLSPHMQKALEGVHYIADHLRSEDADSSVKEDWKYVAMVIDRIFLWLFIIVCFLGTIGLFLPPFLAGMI

## c1ccc(Nc2ccc3ccccc3c2)cc1
[1]
  outcome: inactive

## N#CSCSc1nc2ccccc2s1
[2]
  AC50: 4.46 µM (active)

## c1ccc2[nH]c(-c3cscn3)nc2c1
PPP2CA (gene 5515)
  outcome: inactive

## C[C@]12CC[C@@H]3c4ccc(O)cc4C[C@@H](CCCCCCCCCS(=O)CCCC(F)(F)C(F)(F)F)[C@H]3[C@@H]1CC[C@@H]2O (some centres not stated)
[3]
  outcome: inactive

## CC[C@H](c1ccc(O)cc1)[C@@H](CC)c1ccc(O)cc1
[4]
  outcome: inactive

## COc1cc(C(=O)NC2CCN(C)CC2)ccc1Nc1ncc2c(n1)N(C1CCCC1)CC(F)(F)C(=O)N2C
[5]
  outcome: inactive
[6]
  outcome: inactive
